According to PubChem BioAssay (NCI):
Compounds without any hit were thinned out: in the full panel of roughly 83,000, 20% have a hit.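 Results are percent growth after 48 hours of single-concentration exposure. 100 means growth as in untreated cells, lower positive values show inhibition; negative values down to -100 show cell death.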

Columns and labels:
Test in all cases: NCI-60 one-dose screen, 48 h (100 = growth as untreated, 0 = no growth, -100 = all killed)
Conditions in all cases: 10 µM; active = growth percent below 10; inactive = the rest
[1] = system: NCI-H23 lung
[2] = system: NCI-H226 lung
[3] = system: HOP-62 NSCLC
[4] = system: NCI-H460 lung
[5] = system: HOP-92 NSCLC
[6] = system: NCI-H522 lung
[7] = system: A549/ATCC NSCLC
[8] = system: 786-0 renal
[9] = system: COLO 205 colon
[10] = system: DU-145 prostate
[11] = system: K-562 leukemia
[12] = system: MALME-3M melanoma
[13] = system: MDA-MB-231 breast
[14] = system: RXF 393 renal
[15] = system: SF-268 CNS
[16] = system: SF-295 CNS
[17] = system: SF-539 CNS
[18] = system: UACC-257 melanoma
[19] = system: M14 melanoma

Measured: growth

CC(C)(C)OC(=O)N1CCc2c(sc3ncnc(N/N=C/c4ccc(Br)cc4)c23)C1
inactive: [1] 71.8% | [2] 79% | [3] 69% | [4] 39.6% | [5] 94.4% | [6] 35.6% | [7] 50.2% | [8] 76.5% | [9] 41% | [10] 92.6% | [11] 15.1% | [12] 51.3% | [13] 73.2% | [14] 66.4% | [15] 82.2% | [16] 49% | [17] 60.7% | [18] 73.4% | [19] 47.7%

O=S(=O)(O)c1ccc(Cl)cc1
inactive: [1] 96% | [2] 97.3% | [3] 95.2% | [4] 103% | [5] 117% | [6] 94.6% | [7] 97% | [8] 111% | [9] 109% | [10] 101% | [11] 99.7% | [12] 98.2% | [13] 107% | [14] 123% | [15] 95.1% | [16] 109% | [17] 102% | [18] 99.2% | [19] 99.7%

Cc1cc(CCNC=O)c(C)c2c1sc1ccccc12
inactive: [1] 86.6% | [2] 77.2% | [3] 86.2% | [4] 104% | [5] 91.2% | [6] 101% | [7] 82.9% | [8] 106% | [9] 124% | [10] 112% | [11] 97.2% | [12] 105% | [13] 79.9% | [14] 80% | [15] 92.5% | [16] 94.8% | [17] 87.2% | [18] 90.1% | [19] 118%

O=[N+]([O-])c1cccc(/C=N/NC(=S)NC23CC4CC(CC(C4)C2)C3)c1
inactive: [1] 86.6% | [2] 48.4% | [3] 24.3% | [4] 56.4% | [5] 64% | [6] 88.8% | [7] 56.5% | [8] 79.8% | [9] 102% | [10] 83.9% | [11] 89.2% | [12] 60.1% | [13] 70.2% | [14] 75.9% | [15] 77.8% | [16] 73.3% | [17] 92.3% | [18] 76.4% | [19] 89%

COc1ccc(/C(C#N)=C/c2cccc(OC)c2OC)cc1
inactive: [1] 80% | [2] 89% | [3] 88% | [4] 108% | [5] 86.4% | [6] 58.8% | [7] 67.5% | [8] 93.8% | [9] 88.8% | [10] 106% | [11] 33.3% | [12] 73.2% | [13] 83.3% | [14] 85.7% | [15] 92.5% | [16] 75.3% | [17] 94.6% | [18] 78% | [19] 86%

COc1ccc2nc(-c3ccc(Cl)cc3)cc(-c3nnc(SC/C(=N\O)c4ccccc4)n3-c3ccccc3)c2c1
inactive: [1] 92.9% | [2] 82.5% | [3] 109% | [4] 86.9% | [5] 95.4% | [6] 82.7% | [7] 63.1% | [8] 88.1% | [9] 98.7% | [10] 84.3% | [11] 59% | [12] 118% | [13] 86.3% | [14] 66.7% | [15] 83.5% | [16] 102% | [17] 103% | [18] 72.1% | [19] 78.6%

O=C1/C(=C/c2ccc3c(c2)OCO3)SC(=S)N1C1c2ccccc2Oc2ccccc21
inactive: [1] 89.8% | [2] 97.9% | [3] 98.3% | [4] 107% | [5] 90.7% | [6] 95.8% | [7] 109% | [8] 97.6% | [9] 99.7% | [10] 99.7% | [11] 99.5% | [12] 80.1% | [13] 96% | [14] 103% | [15] 98.1% | [16] 97.8% | [17] 94.3% | [18] 112% | [19] 93.5%

N#Cc1ccc(C(=O)CSc2nccc(Nc3ccc(C(=O)O)cc3)n2)cc1
inactive: [1] 100% | [2] 101% | [3] 108% | [4] 104% | [5] 104% | [6] 94.4% | [7] 102% | [8] 104% | [9] 110% | [10] 110% | [11] 106% | [12] 106% | [13] 107% | [14] 97.4% | [15] 102% | [16] 97.4% | [17] 97.9% | [18] 110% | [19] 110%
